Laboratory results published in the supplement of paper PMC11732987, “Enantioselective OTUD7B fragment discovery through chemoproteomics screening and high-throughput optimisation” (Communications Chemistry, 2025).

Tests used:
Test in all cases: log2 ratio of Biotin-Ahx-Ub-VS probe labelling (fragment/DMSO); higher = less target engagement (more negative = stronger competition), active = hit call of the paper (q ≤ 0.05, log2 ratio ≤ -1)
Conditions in all cases: compound concentration: 200 uM; treatment time: 3 h
USP19 = molecular target: T1, USP19 (UniProt O94966)
T1 sequence (whole entry): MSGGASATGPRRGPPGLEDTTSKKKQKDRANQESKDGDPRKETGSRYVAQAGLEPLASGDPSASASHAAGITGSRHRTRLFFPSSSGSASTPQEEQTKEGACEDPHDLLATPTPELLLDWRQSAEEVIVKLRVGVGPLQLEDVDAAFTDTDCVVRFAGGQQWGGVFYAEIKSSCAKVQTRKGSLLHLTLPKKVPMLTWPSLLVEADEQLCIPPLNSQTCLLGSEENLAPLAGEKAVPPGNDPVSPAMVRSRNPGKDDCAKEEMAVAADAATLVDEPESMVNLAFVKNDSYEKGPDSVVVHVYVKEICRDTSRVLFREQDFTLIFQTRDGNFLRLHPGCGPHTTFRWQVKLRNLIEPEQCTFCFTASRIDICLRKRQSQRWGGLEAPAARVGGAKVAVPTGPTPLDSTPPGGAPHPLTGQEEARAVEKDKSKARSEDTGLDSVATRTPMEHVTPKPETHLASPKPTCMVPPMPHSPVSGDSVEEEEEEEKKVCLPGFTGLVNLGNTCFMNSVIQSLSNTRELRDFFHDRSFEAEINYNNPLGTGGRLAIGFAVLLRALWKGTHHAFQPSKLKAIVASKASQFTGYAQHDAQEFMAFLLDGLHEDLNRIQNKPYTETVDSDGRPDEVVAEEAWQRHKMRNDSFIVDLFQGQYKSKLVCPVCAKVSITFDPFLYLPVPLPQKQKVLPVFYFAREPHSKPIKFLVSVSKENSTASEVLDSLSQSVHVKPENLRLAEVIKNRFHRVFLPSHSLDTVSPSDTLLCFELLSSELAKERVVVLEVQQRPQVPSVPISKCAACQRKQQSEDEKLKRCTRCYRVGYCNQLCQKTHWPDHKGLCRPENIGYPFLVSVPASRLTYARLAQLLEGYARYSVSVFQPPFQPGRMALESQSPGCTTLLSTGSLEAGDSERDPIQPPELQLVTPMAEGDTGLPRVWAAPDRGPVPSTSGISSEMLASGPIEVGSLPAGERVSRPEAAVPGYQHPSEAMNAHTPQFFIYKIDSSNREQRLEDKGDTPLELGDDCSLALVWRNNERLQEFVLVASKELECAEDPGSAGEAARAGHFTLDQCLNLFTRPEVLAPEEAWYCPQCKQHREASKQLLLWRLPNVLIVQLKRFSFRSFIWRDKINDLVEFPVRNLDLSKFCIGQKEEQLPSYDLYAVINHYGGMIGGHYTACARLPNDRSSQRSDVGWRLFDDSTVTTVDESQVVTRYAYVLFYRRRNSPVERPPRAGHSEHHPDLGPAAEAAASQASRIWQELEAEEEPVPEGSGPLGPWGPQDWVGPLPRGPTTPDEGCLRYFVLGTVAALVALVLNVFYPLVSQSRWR
In short: (§1)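 The table lists average log2 ratios of fragment over vehicle, from an unpaired t-test on global-median-normalised Spectronaut label-free quantities. Proteins with ≥2 unique peptides were used. Samples were HEK293T lysate (495 µg) treated in triplicate with fragment at 200 µM or vehicle for 3 h, then with Biotin-Ahx-Ub-VS (0.5 µM final) for 1 h, with labelled DUBs NeutrAvidin-enriched and run by diaPASEF LC-MS/MS.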

USP24 = USP24 (UniProt Q9UPU5)
USP24, sequence (Q9UPU5 whole entry): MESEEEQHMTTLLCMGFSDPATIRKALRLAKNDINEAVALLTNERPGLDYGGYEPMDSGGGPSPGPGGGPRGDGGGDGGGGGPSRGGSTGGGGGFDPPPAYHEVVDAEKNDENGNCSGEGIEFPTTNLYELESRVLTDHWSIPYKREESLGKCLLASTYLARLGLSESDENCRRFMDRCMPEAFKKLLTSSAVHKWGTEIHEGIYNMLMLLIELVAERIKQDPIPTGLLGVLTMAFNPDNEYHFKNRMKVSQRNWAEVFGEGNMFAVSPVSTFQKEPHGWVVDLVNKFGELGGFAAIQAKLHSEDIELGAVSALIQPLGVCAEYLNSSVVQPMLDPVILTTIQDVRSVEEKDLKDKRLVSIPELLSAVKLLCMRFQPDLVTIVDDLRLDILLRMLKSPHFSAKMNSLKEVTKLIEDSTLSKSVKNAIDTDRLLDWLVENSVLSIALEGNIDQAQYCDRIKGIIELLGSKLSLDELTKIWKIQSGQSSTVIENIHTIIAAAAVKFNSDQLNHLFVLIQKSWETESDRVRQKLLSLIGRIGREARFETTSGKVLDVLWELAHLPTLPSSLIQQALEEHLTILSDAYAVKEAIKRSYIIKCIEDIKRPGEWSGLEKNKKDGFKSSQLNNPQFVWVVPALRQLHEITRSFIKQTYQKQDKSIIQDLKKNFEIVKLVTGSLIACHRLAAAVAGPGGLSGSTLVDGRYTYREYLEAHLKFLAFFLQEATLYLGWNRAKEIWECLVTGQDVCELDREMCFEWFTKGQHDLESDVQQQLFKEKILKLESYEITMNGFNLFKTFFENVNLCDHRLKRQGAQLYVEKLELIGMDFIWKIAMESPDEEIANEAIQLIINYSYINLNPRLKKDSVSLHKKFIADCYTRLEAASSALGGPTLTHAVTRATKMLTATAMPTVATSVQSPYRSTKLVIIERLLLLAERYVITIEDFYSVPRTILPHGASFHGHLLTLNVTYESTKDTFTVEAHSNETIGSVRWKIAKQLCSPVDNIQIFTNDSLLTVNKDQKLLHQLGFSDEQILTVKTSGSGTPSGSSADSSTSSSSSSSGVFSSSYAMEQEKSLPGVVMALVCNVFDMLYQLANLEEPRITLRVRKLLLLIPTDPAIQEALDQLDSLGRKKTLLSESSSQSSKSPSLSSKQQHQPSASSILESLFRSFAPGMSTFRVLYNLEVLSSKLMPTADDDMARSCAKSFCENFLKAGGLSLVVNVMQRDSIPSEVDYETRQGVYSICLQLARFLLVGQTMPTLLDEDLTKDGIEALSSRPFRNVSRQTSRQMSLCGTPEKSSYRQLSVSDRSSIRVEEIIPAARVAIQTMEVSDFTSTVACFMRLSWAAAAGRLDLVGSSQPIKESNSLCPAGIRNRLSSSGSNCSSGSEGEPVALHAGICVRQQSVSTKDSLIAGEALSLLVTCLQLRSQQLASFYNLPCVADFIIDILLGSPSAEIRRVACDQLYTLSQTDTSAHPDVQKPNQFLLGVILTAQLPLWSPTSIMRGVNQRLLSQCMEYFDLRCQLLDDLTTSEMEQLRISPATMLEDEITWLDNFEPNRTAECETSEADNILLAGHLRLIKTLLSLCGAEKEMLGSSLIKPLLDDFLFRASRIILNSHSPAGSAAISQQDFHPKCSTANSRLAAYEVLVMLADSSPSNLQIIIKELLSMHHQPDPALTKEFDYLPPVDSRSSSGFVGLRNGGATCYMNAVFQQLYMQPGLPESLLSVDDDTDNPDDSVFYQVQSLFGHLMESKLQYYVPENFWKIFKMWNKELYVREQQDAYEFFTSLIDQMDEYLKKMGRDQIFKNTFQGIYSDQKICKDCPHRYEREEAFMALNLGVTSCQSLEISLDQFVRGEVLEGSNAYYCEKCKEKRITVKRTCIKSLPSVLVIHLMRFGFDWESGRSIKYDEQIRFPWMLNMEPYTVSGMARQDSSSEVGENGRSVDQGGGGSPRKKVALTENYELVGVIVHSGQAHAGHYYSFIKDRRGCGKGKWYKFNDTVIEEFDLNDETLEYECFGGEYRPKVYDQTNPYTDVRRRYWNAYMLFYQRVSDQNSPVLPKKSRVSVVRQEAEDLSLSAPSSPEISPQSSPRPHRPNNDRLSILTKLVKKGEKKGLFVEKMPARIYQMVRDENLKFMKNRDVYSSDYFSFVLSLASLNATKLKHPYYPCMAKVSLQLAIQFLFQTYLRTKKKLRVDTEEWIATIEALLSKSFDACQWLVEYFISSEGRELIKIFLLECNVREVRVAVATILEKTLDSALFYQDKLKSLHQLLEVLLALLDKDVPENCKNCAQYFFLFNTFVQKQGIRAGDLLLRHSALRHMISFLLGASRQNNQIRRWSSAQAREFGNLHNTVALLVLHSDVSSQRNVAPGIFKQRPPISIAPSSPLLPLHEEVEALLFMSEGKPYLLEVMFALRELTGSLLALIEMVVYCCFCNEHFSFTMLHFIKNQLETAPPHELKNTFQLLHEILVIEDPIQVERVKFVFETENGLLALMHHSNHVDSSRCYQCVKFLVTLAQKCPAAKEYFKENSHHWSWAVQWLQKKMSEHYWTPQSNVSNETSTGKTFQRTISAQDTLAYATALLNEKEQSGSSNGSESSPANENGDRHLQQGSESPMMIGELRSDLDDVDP
In short: as §1

USP25 = molecular target: T2, USP25 (UniProt Q9UHP3)
T2 sequence (whole entry): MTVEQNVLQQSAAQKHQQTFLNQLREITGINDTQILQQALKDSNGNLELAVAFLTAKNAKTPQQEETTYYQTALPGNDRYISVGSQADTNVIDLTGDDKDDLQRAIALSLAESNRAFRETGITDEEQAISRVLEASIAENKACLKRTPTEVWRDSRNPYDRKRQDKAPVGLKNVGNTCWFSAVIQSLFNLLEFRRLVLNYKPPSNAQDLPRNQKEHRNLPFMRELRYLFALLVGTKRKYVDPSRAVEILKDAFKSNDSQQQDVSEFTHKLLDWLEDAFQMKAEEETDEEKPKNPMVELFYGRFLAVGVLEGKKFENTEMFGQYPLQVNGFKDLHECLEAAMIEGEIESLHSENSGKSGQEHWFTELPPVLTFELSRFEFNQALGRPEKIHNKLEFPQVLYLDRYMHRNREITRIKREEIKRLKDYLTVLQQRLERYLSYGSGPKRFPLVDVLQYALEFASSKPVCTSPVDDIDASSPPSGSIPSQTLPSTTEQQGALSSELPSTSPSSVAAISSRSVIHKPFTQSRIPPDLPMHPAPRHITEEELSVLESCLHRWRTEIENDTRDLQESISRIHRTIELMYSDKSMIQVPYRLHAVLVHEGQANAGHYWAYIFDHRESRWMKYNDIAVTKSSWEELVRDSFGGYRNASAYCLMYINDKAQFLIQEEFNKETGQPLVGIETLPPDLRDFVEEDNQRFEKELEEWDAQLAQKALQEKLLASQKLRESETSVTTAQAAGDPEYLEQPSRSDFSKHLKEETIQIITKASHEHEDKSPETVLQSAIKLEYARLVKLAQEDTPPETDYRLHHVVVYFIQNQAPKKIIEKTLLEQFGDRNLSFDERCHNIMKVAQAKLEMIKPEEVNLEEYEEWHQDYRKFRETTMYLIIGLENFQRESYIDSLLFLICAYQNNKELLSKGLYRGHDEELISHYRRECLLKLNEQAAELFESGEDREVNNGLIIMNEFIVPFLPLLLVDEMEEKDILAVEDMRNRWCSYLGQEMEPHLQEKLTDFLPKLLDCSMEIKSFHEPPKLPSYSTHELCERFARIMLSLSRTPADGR
In short: as §1

USP28 = molecular target: T3, USP28 (UniProt Q96RU2)
T3 sequence (whole entry): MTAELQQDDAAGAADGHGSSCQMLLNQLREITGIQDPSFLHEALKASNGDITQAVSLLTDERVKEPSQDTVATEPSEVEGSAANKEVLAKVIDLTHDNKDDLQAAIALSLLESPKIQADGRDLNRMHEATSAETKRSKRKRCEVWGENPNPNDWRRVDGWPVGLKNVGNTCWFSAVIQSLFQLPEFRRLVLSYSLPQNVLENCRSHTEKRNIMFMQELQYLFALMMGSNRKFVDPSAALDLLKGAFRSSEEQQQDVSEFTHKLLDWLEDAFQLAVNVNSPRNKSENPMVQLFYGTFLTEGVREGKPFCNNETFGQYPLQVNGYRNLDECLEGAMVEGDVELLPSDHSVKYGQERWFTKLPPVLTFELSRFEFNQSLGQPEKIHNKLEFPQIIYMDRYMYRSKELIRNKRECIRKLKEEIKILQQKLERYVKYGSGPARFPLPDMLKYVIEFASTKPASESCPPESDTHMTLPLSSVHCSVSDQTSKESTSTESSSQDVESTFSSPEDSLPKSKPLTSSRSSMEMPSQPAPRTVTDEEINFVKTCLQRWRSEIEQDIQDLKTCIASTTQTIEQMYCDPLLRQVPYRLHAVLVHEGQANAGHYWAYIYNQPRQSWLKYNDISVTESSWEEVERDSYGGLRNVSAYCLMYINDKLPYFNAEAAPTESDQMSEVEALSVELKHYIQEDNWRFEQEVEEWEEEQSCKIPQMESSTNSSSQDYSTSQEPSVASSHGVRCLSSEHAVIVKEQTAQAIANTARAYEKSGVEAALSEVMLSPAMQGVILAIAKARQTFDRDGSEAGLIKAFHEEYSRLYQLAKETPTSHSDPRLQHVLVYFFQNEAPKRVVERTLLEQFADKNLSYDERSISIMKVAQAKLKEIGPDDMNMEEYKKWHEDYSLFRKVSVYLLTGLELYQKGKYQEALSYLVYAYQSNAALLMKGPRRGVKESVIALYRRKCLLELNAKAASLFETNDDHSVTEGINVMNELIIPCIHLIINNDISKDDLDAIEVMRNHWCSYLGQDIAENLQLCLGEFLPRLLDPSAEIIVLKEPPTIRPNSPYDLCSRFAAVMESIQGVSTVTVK
In short: as §1

Measured: log2 ratio of Biotin-Ahx-Ub-VS probe labelling

CNC(=O)C1(NC(=O)CCl)CCCCC1
inactive: USP19 0.162 | USP24 0.0556 | USP25 -0.118 | USP28 -0.181
